Measurements published in ChEMBL document CHEMBL3433997, “St. Jude Leishmania screening dataset” (2016).

biological target: Solute carrier family 2, facilitated glucose transporter member 1 (Homo sapiens) (UniProt P11166); assay: ST_JUDE_LEISH: Cytotoxicity at 2uM final concentration against transgenic Leishmania Mexicana promastigotes LmGLUT1 that are glucose transport deficient and complemented with the human glucose transporter GLUT1. Activity is measured by DNA content using SYBR green in vitro; type: functional
Sequence (P11166 whole entry): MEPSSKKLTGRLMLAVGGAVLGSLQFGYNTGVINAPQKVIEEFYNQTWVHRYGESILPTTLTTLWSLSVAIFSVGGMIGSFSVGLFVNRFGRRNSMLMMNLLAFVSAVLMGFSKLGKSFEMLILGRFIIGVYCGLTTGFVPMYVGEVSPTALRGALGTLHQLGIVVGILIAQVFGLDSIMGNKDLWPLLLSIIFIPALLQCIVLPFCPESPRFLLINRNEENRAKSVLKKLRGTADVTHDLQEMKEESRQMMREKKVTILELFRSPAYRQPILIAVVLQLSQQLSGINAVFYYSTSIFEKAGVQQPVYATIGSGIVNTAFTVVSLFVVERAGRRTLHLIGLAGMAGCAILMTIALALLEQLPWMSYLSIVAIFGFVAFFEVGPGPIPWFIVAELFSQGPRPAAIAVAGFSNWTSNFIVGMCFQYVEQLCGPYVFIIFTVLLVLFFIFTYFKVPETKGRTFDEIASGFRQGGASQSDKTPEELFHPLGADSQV

SMILES	inhibition [%]
O=C(NCc1cccc(F)c1)c1ccc(O)c(-c2cc(Cl)cc(Cl)c2)c1	4.04
OCC1CCN(Cc2ccc(-c3cccc(-c4nc5cc(F)ccc5[nH]4)c3)cc2)CC1	-1.93
N#Cc1ccc(N2CCN(Cc3ccc(-c4cccc(-c5nc6ccccc6[nH]5)c4)cc3)CC2)nc1	2.3
Cc1cc(-c2ccnc(Nc3cccc(C#N)c3)n2)cc(C)c1O	13.8
CN1CCN(CCCN(Cc2cccc(-c3cccc(CNCc4ccc5c(c4)OCO5)c3)c2)C(=O)CCC2CCCC2)CC1	16.7
CN(C)CCCNCc1ccc(-c2ccc(CNCCc3ccccc3)cc2)cc1	-0.43
O=C(NCC1CCN(Cc2cccc(C(F)(F)F)c2)C1)c1cc(-c2cccc(C(F)(F)F)c2)cs1 (stereo not given)	3.9
CCCCCCCN1CC[C@@H](CCCc2ccnc3ccc(OC)cc23)[C@@H](CCN)C1	3.03
Clc1ccccc1OCc1ccccn1	3.19
Cc1noc(C)c1-c1cccc(CNCc2ccc(-c3ccc(-c4nc5cccc(C)c5[nH]4)cc3)cc2)c1	2.03
CCCCCCNC(=O)C(N)CCCC(N)C(=O)NCCCCCC (stereo not given)	6.05
Nc1c(Cl)cc(C(O)CNCCCCCCOCCC=C2CCOCC2)cc1Cl (stereo not given)	-0.91
O=C(NCCN1CCCC1)c1ccc(-c2ccc(-c3nc4ccccc4[nH]3)s2)cc1	0.96
COc1cccc2c(Nc3ccccc3C)nc(Nc3ccccc3C)nc12	19.6
Cc1cc2nc(N/C(N)=N/C(=O)NC3CCCCC3)nc(C)c2cc1C	3.18
CC(C)NCc1ccc(-c2ccc(CN3CCCC(c4ccccc4)C3)cc2)c(C(=O)NCC2CCCCC2)c1 (stereo not given)	-0.28
CC1(C)N=C(NC(=O)Nc2ccc([N+](=O)[O-])cc2)N=C(N)N1OCc1cccc2ccccc12	2.41
COc1cc(C)nc2ccc(NC(=O)Nc3ccc([N+](=O)[O-])cc3C)cc12	3.91
Cc1cc(CNCCCCCNCc2cccc([N+](=O)[O-])c2)ccc1O	1.94
COCCNCc1cccc(-c2ccc3nccc(Nc4cc(O)ccc4C)c3c2)c1	3.68

SMILES	inhibition [%]
Cc1ccc([N+](=O)[O-])cc1NC(=O)N(CC(O)c1ccccc1)C1CCCCC1 (stereo not given)	1.93
FC(F)(F)c1ccc2[nH]c(-c3cccc(-c4cccc(CNCC5CCCO5)c4)c3)nc2c1 (stereo not given)	4.7
O=C(Nc1ccc2c(c1)CCN2C1CCN(Cc2cccc3cc[nH]c23)C1)c1ccco1 (stereo not given)	0.46
CCOc1cc(Br)c(C(C)NC(=O)c2ccccc2)cc1OCC (stereo not given)	1.08
CCCNCc1ccc(-c2ccc(CN(CCOC)C(=O)/C=C/c3ccccc3C)cc2)nc1	9.67
O=S(=O)(Nc1cc2c(cc1OCCCN1CCCCC1)CCNCC2)c1ccc(-c2ccc(Cl)cc2)cc1	1.29
Cc1c(Cl)cccc1S(=O)(=O)Nc1ccc(CCN2CCC(N)CC2)cc1	-2.63
OC(CN1CCN(c2cccc(Cl)c2)CC1)C(c1ccccc1)c1ccccc1 (stereo not given)	-1.02
CCCCCCCN1CC[C@@H](CCCc2ccnc3ccc(OCCN4CCNCC4)cc23)[C@@H](CC)C1	5.11
N=c1c(C(=O)NCc2ccccc2)cc2c(=O)n3ccccc3nc2n1CCc1ccccc1	3.5
O=C(Nc1ccccc1)N(Cc1ccc(-c2cccc(CNCc3ccc4c(c3)OCO4)c2)cc1)C1CCN(Cc2ccccc2)CC1	-0.01
Cc1cc(C)cc(OCC(O)CN(CCN2CCOCC2)C(=O)Nc2ccc(Br)cc2)c1 (stereo not given)	12.2
O=C(Nc1ccc2ccccc2c1)N(CCCn1ccnc1)Cc1csc(-c2ccc(CNCc3ccccc3)cc2)n1	-0.95
CC(C)CCNCc1c(O)ccc2ccccc12	-2.54
O=C(C=Cc1ccc(Cl)c(Cl)c1)NCCCCCN1CCC(CCNC(=O)c2ccc3c(c2)OCO3)CC1	5.94
CCCC(=O)c1cnc2c(I)cccc2c1Nc1ccccc1C	3.51
CCCCCCNC(=O)C1Cc2c([nH]c3ccc(Br)cc23)C2(CCN(CCc3ccccc3)CC2)N1 (stereo not given)	13.8
Cc1ccoc1C(=O)Nc1cccc(-c2cccc(-c3nc4ccccc4[nH]3)c2)c1	12.3
O=C(NCC1CCC(C(=O)NC2CCCc3ccccc32)CC1)c1ccc(O)c(-c2ccc(Cl)c(Cl)c2)c1 (stereo not given)	3.42
Cc1nc(Nc2ccc(C)c(Cl)c2)c2c(C)noc2n1	5.28
